# Unmarked numbers belong to inactive results. Inconclusive results are not listed. Entries that show only a call come without a potency. Calls of active or inactive are those of the source. Unless noted, the call rests on the fitted dose curve; in most records, active means well fitted curve in the direction sought with a large enough effect in the repeat runs; inconclusive means weak or mixed curves; inactive means no such curve, though single readings can be large; an effect the other way counts as inactive or inconclusive.
# Assays:
# [1] = qHTS assay to identify small molecule antagonists of the glucocorticoid receptor (GR) signaling pathway - cell viability counter screen (AID 720693); further: nearly all actives have a fitted effect of over 55% in size
# [2] = qHTS assay for identifying genotoxic compounds that show differential cytotoxicity against isogenic chicken DT40 cell lines with known DNA damage response pathways - wild type cell line (AID 743012); further: nearly all actives have a fitted effect of over 60% in size; further: potency means the concentration at half of the fitted maximal effect
# Method in brief: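 Parental DNA repair-proficient DT40 cells, 300 per well, were pre-incubated ~0.5 h at 37 C/5% CO2, pin-dosed with compounds in DMSO, then incubated 40 h. Viability was read as CellTiter-Glo luminescence after 30 min at room temperature.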
# [3] = qHTS assay for identifying genotoxic compounds that show differential cytotoxicity against isogenic chicken DT40 cell lines with known DNA damage response pathways - Rad54/Ku70 mutant cell line (AID 743015); further: nearly all actives have a fitted effect of over 60% in size; further: potency means the concentration at half of the fitted maximal effect
# [4] = qHTS assay to identify small molecule antagonists of the androgen receptor (AR) signaling pathway using the MDA cell line - cell viability counter screen (AID 743041; further: nearly all actives have a fitted effect of over 45% in size)
# Method in brief: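 R1881-driven MDA-kb2 AR-luc cells, 3,000/well, were dosed with library compounds for 16 h; cell health came from CellTiter-Fluor fluorescence in the reporter wells.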
# [5] = system: thyroid hormone receptor (rat, GH3 cells); assay: qHTS assay to identify small molecule agonists of the thyroid receptor (TR) signaling pathway (AID 743066; calls by dose curve)
# [6] = qHTS assay to identify small molecule antagonists of the estrogen receptor alpha (ER-alpha) signaling pathway - cell viability counter screen (AID 743074; calls by dose curve;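 further: HEK293 cells carrying ER-alpha-UAS-bla reporter stimulated with 17beta-estradiol; nearly all actives have a fitted effect of over 45% in size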)
# [7] = target: Estrogen receptor (Homo sapiens) (UniProt P03372); assay: qHTS assay to identify small molecule agonists of the estrogen receptor alpha (ER-alpha) signaling pathway (AID 743075; calls by dose curve)
# [8] = qHTS assay to identify small molecule antagonists of the estrogen receptor alpha (ER-alpha) signaling pathway using the BG1 cell line - cell viability counter screen (AID 743081);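 further: compound given together with 17beta-estradiol as the ER stimulus; nearly all actives have a fitted effect of over 45% in size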; further: potency means the concentration at half of the fitted maximal effect
# [9] = target: Aromatase (Homo sapiens) (UniProt P11511); assay: qHTS assay to identify aromatase inhibitors (AID 743083); further: nearly all actives have a fitted effect of over 55% in size; further: potency means the concentration at half of the fitted maximal effect
# [10] = qHTS assay to identify aromatase inhibitors - cell viability counter screen (AID 743084);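 further: cells stimulated with testosterone during compound exposure; nearly all actives have a fitted effect of over 55% in size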
# [11] = qHTS assay to identify small molecule antagonists of the androgen receptor (AR) signaling pathway - cell viability counter screen (AID 743033; further: nearly all actives have a fitted effect of over 45% in size)
# [12] = target: Estrogen receptor (Homo sapiens) (UniProt P03372); assay: qHTS assay to identify small molecule antagonists of the estrogen receptor alpha (ER-alpha) signaling pathway (AID 743069; active means well fitted curve in the direction sought with a large enough effect in the signal ratio in the repeat runs, not every such curve was filed as active; the % refers to the signal ratio)
# Method in brief: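 Compound effects are measured against 17beta-estradiol stimulation in HEK293 cells with a UAS-controlled beta-lactamase reporter for ER-alpha. Exposure lasts 18 hr at 37C; LiveBLAzer B/G FRET substrate follows for 2 hr at room temperature.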
# [13] = target: Estrogen receptor (Homo sapiens) (UniProt P03372); assay: qHTS assay to identify small molecule agonists of the estrogen receptor alpha (ER-alpha) signaling pathway using the BG1 cell line (AID 743079); further: nearly all actives have a fitted effect of over 20% in size; further: potency means the concentration at half of the fitted maximal effect
# [14] = qHTS assay to identify small molecule antagonists of the estrogen receptor alpha (ER-alpha) signaling pathway using the BG1 cell line (AID 743080; calls by dose curve;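 further: BG1 cells stimulated with 17beta-estradiol alongside compound; nearly all actives have a fitted effect of over 25% in size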; further: potency means the concentration at half of the fitted maximal effect)
# Method in brief: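 BG1Luc4E2, endogenous ER-alpha, 4xERE-luc; 5 d charcoal-stripped FBS, phenol red free; 24 h plating; cpd + 17beta-estradiol 21.5 h, 37 C/5% CO2; CellTiter-Fluor viability 30 min, then ONE-Glo luciferase 30 min RT.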
# [15] = target: Androgen receptor (Homo sapiens) (UniProt P10275); assay: qHTS assay to identify small molecule agonists of the androgen receptor (AR) signaling pathway using the MDA cell line (AID 743040; further: nearly all actives have a fitted effect of over 20% in size)
# Method in brief: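 After a 5 h incubation at 37C and 0% CO2, MDA-kb2 reporter cells were dosed with compounds in DMSO and kept 16 h under the same conditions. Luciferase activity was then read as luminescence with ONE-Glo.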
# [16] = target: Androgen receptor (Homo sapiens) (UniProt P10275); assay: qHTS assay to identify small molecule antagonists of the androgen receptor (AR) signaling pathway using the MDA cell line (AID 743042; further: nearly all actives have a fitted effect of over 55% in size)
# Method in brief: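 Antagonist mode: compounds plus R1881 agonist added to MDA-kb2 AR-luc cells, incubated 16 h at 37C. Luciferase reporter luminescence quantified, with multiplexed CellTiter-Fluor readout for cell viability.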
# [17] = qHTS assay to identify small molecule antagonists of the thyroid receptor (TR) signaling pathway - cell viability counter screen (AID 743064); further: nearly all actives have a fitted effect of over 50% in size
# Method in brief: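 Counter screen for cytotoxicity: compound plus T3 (1 nM final) on GH3.TRE-Luc cells, 23.5 h at 37 °C, then fluorescence viability readout with CellTiter-Fluor.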
# [18] = qHTS assay for identifying genotoxic compounds that show differential cytotoxicity against isogenic chicken DT40 cell lines with known DNA damage response pathways - Rev3 mutant cell line (AID 743014); further: nearly all actives have a fitted effect of over 55% in size
# [19] = qHTS assay to identify small molecule antagonists of the thyroid receptor (TR) signaling pathway (AID 743065)
# Method in brief: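 Antagonism measured as loss of luciferase signal in GH3 cells stably carrying a TRE-luciferase reporter, co-treated with compound and T3 (1 nM final) for 23.5 h at 37 C. Viability was read in the same well by CellTiter-Fluor.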
# [20] = target: Androgen receptor (Homo sapiens) (UniProt P10275); assay: qHTS assay to identify small molecule agonists of the androgen receptor (AR) signaling pathway (AID 743036; active means well fitted activation curve with a large enough effect in the signal ratio in the repeat runs, with a control signal flat, not every such curve was filed as active; the % refers to the signal ratio)
# Method in brief: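 In this Tox21 qHTS, 2,000 HEK293 AR-bla cells per well were incubated with compounds for 16 h at 37C and 5% CO2. Fluorescence intensity was recorded 2 h after adding LiveBLAzer B/G FRET substrate at room temperature.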
# Sequence of Aromatase (Homo sapiens) (P11511 whole entry, looked up): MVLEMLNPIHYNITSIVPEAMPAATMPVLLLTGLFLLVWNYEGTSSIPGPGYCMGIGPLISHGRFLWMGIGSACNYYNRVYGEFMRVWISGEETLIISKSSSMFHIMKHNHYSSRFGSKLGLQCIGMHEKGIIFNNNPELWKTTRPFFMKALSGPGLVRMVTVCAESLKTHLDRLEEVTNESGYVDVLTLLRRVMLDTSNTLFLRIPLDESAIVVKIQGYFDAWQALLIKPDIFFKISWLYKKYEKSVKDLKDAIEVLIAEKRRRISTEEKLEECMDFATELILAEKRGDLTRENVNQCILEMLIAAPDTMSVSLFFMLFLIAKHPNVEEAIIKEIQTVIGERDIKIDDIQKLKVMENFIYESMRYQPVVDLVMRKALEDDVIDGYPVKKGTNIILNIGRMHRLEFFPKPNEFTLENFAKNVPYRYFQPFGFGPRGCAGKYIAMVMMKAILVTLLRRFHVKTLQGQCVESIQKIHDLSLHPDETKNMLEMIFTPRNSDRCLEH
# Sequence of Estrogen receptor (Homo sapiens) (P03372 whole entry, looked up): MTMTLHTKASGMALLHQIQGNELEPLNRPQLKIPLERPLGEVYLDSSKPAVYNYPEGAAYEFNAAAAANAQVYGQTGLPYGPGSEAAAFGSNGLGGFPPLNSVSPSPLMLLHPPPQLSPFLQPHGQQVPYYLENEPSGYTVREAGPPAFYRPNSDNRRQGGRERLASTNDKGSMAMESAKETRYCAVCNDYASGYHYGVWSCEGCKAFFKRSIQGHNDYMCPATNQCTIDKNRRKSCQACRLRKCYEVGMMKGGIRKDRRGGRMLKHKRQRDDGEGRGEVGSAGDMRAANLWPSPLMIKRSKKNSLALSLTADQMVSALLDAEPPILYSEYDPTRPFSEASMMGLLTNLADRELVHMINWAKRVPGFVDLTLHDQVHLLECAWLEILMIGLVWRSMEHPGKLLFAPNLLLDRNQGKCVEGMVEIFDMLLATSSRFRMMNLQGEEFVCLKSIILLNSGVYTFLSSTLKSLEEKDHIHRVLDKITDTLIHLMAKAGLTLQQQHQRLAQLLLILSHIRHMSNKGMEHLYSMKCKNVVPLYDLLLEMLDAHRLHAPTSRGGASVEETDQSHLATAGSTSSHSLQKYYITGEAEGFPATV
# Sequence of Androgen receptor (Homo sapiens) (P10275 whole entry, looked up): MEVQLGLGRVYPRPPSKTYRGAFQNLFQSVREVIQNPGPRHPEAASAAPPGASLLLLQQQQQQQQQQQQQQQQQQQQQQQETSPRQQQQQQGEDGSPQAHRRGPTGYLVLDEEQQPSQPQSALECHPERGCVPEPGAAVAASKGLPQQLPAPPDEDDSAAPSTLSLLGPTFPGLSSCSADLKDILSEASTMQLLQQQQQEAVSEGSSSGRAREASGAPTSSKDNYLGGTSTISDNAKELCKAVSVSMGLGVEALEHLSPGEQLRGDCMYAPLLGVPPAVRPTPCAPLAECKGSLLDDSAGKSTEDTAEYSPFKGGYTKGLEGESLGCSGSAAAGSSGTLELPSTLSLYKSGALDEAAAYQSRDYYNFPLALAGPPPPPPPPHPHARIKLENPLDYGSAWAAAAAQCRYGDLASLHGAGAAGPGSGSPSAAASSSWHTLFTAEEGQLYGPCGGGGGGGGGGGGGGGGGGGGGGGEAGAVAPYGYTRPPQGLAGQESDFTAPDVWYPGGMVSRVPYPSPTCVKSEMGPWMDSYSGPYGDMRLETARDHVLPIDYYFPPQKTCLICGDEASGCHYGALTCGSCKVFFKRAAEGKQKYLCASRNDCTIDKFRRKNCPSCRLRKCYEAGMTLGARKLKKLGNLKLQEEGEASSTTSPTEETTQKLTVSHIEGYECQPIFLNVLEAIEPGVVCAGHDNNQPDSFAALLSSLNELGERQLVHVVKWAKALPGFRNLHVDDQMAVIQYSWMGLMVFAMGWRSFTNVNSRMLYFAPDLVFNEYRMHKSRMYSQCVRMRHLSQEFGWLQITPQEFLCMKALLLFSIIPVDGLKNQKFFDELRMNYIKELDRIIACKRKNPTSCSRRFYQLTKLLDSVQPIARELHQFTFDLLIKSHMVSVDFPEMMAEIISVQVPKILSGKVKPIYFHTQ
compound,measurement,setting,value
COc1cc(NC(C)CCCN)c2ncccc2c1 (centres undefined),Potency,[1],inactive
same,Potency,[2],11.4 µM (active)
same,Potency,[3],12.7 µM (active)
same,Potency,[4],inactive
same,Potency,[5],inactive
same,Potency,[6],inactive
same,Potency,[7],inactive
same,Potency,[8],10.1 µM (active)
same,Potency,[9],inactive
same,Potency,[10],inactive
FC(F)(F)C(F)(F)C(F)(F)C(F)(F)CCI,Potency,[1],inactive
same,Potency,[2],inactive
same,Potency,[3],inactive
same,Potency,[11],inactive
same,Potency,[4],inactive
same,Potency,[12],inactive
same,Potency,[6],inactive
same,Potency,[7],inactive
same,Potency,[13],27.9 µM (active)
same,Potency,[14],inactive
same,Potency,[8],inactive
same,Potency,[9],inactive
same,Potency,[10],inactive
CCCCCCCCCCCCCOS(=O)(=O)O,Potency,[1],inactive
same,Potency,[2],inactive
same,Potency,[15],inactive
same,Potency,[4],inactive
same,Potency,[16],inactive
same,Potency,[17],inactive
same,Potency,[5],inactive
same,Potency,[6],inactive
same,Potency,[8],inactive
same,Potency,[9],inactive
same,Potency,[10],inactive
CCCCCCCC(=O)Oc1c(Br)cc(C#N)cc1Br,Potency,[1],inactive
same,Potency,[2],inactive
same,Potency,[18],inactive
same,Potency,[4],inactive
same,Potency,[5],inactive
same,Potency,[7],inactive
same,Potency,[14],60.9 µM (active)
same,Potency,[8],inactive
same,Potency,[9],60.9 µM (active)
COc1ccc(-c2cc(=S)ss2)cc1,Potency,[1],inactive
same,Potency,[2],26.6 µM (active)
same,Potency,[5],inactive
same,Potency,[6],inactive
same,Potency,[7],inactive
same,Potency,[8],inactive
same,Potency,[9],inactive
CC(C)C1CCC(C(=O)N[C@H](Cc2ccccc2)C(=O)O)CC1 (some centres undefined),Potency,[1],inactive
same,Potency,[2],inactive
same,Potency,[3],inactive
same,Potency,[11],inactive
same,Potency,[4],inactive
same,Potency,[17],inactive
same,Potency,[19],inactive
same,Potency,[5],inactive
same,Potency,[6],inactive
same,Potency,[7],inactive
same,Potency,[13],inactive
same,Potency,[14],inactive
same,Potency,[8],inactive
same,Potency,[9],inactive
same,Potency,[10],inactive
O=C(NS(=O)(=O)/C=C/c1ccccc1)c1ccc(F)cc1Cl,Potency,[1],inactive
same,Potency,[2],inactive
same,Potency,[3],inactive
same,Potency,[11],inactive
same,Potency,[4],inactive
same,Potency,[17],inactive
same,Potency,[19],inactive
same,Potency,[5],inactive
same,Potency,[6],inactive
same,Potency,[7],inactive
same,Potency,[8],inactive
same,Potency,[9],inactive
same,Potency,[10],inactive
CC1=CC[C@@H]2C[C@H]1C2(C)C,Potency,[1],inactive
same,Potency,[2],inactive
same,Potency,[4],inactive
same,Potency,[19],inactive
same,activation,[5],0.116% [at 18 µM]
same,"activity, negative = cytotoxicity",[6],-16.5% [at 15 µM]
same,activation,[7],-0.944% [at 14.9 µM]
same,Potency,[13],inactive
same,Potency,[14],inactive
same,Potency,[8],inactive
same,Potency,[9],inactive
same,Potency,[10],inactive
O=C(O)CCC(=O)OC[C@@H](NC(=O)C(Cl)Cl)[C@H](O)c1ccc([N+](=O)[O-])cc1,Potency,[1],inactive
same,Potency,[18],inactive
same,Potency,[3],inactive
same,Potency,[11],inactive
same,Potency,[4],inactive
same,Potency,[17],inactive
same,Potency,[19],inactive
same,Potency,[5],inactive
same,Potency,[6],inactive
same,Potency,[8],inactive
same,Potency,[9],inactive
same,Potency,[10],inactive
Cc1cn([C@H]2C[C@H](F)[C@@H](CO)O2)c(=O)[nH]c1=O,Potency,[1],inactive
same,Potency,[18],inactive
same,Potency,[3],inactive
same,Potency,[11],inactive
same,outcome,[20],inactive
same,Potency,[15],inactive
same,Potency,[4],inactive
same,Potency,[16],inactive
same,Potency,[17],inactive
same,Potency,[19],inactive
same,Potency,[5],inactive
same,Potency,[12],inactive
same,Potency,[6],inactive
same,Potency,[7],inactive
same,Potency,[13],inactive
same,Potency,[14],inactive
same,Potency,[8],inactive
same,Potency,[9],inactive
same,Potency,[10],inactive
CCN(CC)c1cccc(O)c1,Potency,[1],inactive
same,Potency,[2],inactive
same,Potency,[3],inactive
same,Potency,[15],inactive
same,Potency,[4],inactive
same,Potency,[16],inactive
same,Potency,[17],inactive
same,Potency,[19],inactive
same,Potency,[5],inactive
same,Potency,[6],inactive
same,Potency,[13],70 µM (active)
same,Potency,[14],inactive
same,Potency,[8],inactive
same,Potency,[9],inactive
same,Potency,[10],inactive
O=C(C(=O)c1ccco1)c1ccco1,Potency,[1],inactive
same,Potency,[18],inactive
same,Potency,[3],inactive
same,Potency,[11],inactive
same,outcome,[20],inactive
same,Potency,[15],inactive
same,Potency,[4],inactive
same,Potency,[16],inactive
same,Potency,[17],inactive
same,Potency,[19],inactive
same,Potency,[5],inactive
same,Potency,[12],inactive
same,Potency,[6],inactive
same,Potency,[7],inactive
same,Potency,[13],inactive
same,Potency,[14],inactive
same,Potency,[8],inactive
same,Potency,[9],inactive
same,Potency,[10],inactive
CCCCOC(=O)CCCCC(=O)OCCCC,Potency,[1],inactive
same,Potency,[2],inactive
same,Potency,[3],inactive
same,Potency,[4],inactive
same,Potency,[19],inactive
same,Potency,[5],inactive
same,Potency,[6],inactive
same,Potency,[8],inactive
same,Potency,[10],inactive
O=CNNC=O,Potency,[1],inactive
same,Potency,[2],inactive
same,Potency,[3],inactive
same,Potency,[4],inactive
same,Potency,[17],inactive
same,Potency,[19],inactive
same,Potency,[5],inactive
same,Potency,[6],inactive
same,Potency,[7],inactive
same,Potency,[13],inactive
same,Potency,[14],inactive
same,Potency,[8],inactive
same,Potency,[9],inactive
same,Potency,[10],inactive
Nc1ccc(S(=O)(=O)NCc2ccccc2)cc1,Potency,[1],inactive
same,Potency,[2],inactive
same,Potency,[3],inactive
same,Potency,[11],inactive
same,Potency,[19],inactive
same,Potency,[5],inactive
same,Potency,[6],inactive
same,Potency,[8],inactive
same,Potency,[9],inactive
same,Potency,[10],inactive
CC1CCc2nccnc21 (centres undefined),Potency,[1],inactive
same,Potency,[2],inactive
same,Potency,[3],54.5 µM (active)
same,Potency,[11],inactive
same,Potency,[4],inactive
same,Potency,[19],inactive
same,Potency,[5],inactive
same,Potency,[6],inactive
same,Potency,[7],inactive
same,Potency,[13],inactive
same,Potency,[14],inactive
same,Potency,[8],inactive
same,Potency,[9],inactive
same,Potency,[10],inactive
c1ccc(CCCc2ccncc2)cc1,Potency,[1],inactive
same,Potency,[2],inactive
same,Potency,[3],inactive
same,Potency,[11],inactive
same,Potency,[4],inactive
same,Potency,[17],inactive
same,Potency,[19],inactive
same,Potency,[5],inactive
same,Potency,[12],inactive
same,Potency,[6],inactive
same,Potency,[7],inactive
same,Potency,[13],inactive
same,Potency,[14],inactive
same,Potency,[8],inactive
same,Potency,[9],30.6 µM (active)
same,Potency,[10],inactive
O=S(=O)(Cl)c1c(Cl)cccc1Cl,Potency,[1],inactive
same,Potency,[18],inactive
same,Potency,[3],inactive
same,Potency,[11],inactive
same,outcome,[20],inactive
same,Potency,[15],inactive
same,Potency,[4],inactive
same,Potency,[16],inactive
same,Potency,[17],inactive
same,Potency,[12],inactive
same,Potency,[6],inactive
same,Potency,[7],inactive
same,Potency,[13],inactive
same,Potency,[14],inactive
same,Potency,[8],inactive
same,Potency,[9],inactive
same,Potency,[10],inactive
C=C(C)C(=O)OCCC(F)(F)C(F)(F)C(F)(F)C(F)(F)C(F)(F)C(F)(F)F,Potency,[1],inactive
same,Potency,[2],inactive
same,Potency,[3],inactive
same,Potency,[4],inactive
same,Potency,[17],inactive
same,Potency,[19],inactive
same,Potency,[5],inactive
same,Potency,[6],inactive
same,Potency,[7],inactive
same,Potency,[13],inactive
same,Potency,[14],inactive
same,Potency,[8],inactive
same,Potency,[9],inactive
same,Potency,[10],inactive

# Source: PubChem BioAssay (Tox21)
